# Source: PMC5540273 (PLoS ONE, 2017)
# Columns and labels:
# Conditions in all cases: concentration: 1 μM, replicates: in singlicate; n = 1
# LRRK2 = tested on: LRRK2
# LTK = tested on: LTK
# LYN = tested on: LYN
# LZK = tested on: T1, LZK
# T1 construct: gene MAP3K13
# MAK = tested on: MAK
# MAP3K15 = tested on: MAP3K15
# MAP3K1 = tested on: MAP3K1
# MAP3K2 = tested on: MAP3K2
# MAP3K3 = tested on: MAP3K3
# MAP3K4 = tested on: MAP3K4
# MAP4K2 = tested on: MAP4K2
# MAP4K3 = tested on: MAP4K3
# MAP4K4 = tested on: MAP4K4
# MAP4K5 = tested on: MAP4K5
# MAPKAPK2 = tested on: MAPKAPK2
# MAPKAPK5 = tested on: MAPKAPK5
# MARK1 = tested on: MARK1
# MARK2 = tested on: MARK2
# MARK3 = tested on: MARK3
# MARK4 = tested on: MARK4
# 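Also: KINOMEscan kinase panel screen.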
Structure (SMILES),%Inh (LRRK2) [%],%Inh (LTK) [%],%Inh (LYN) [%],%Inh (LZK) [%],%Inh (MAK) [%],%Inh (MAP3K15) [%],%Inh (MAP3K1) [%],%Inh (MAP3K2) [%],%Inh (MAP3K3) [%],%Inh (MAP3K4) [%],%Inh (MAP4K2) [%],%Inh (MAP4K3) [%],%Inh (MAP4K4) [%],%Inh (MAP4K5) [%],%Inh (MAPKAPK2) [%],%Inh (MAPKAPK5) [%],%Inh (MARK1) [%],%Inh (MARK2) [%],%Inh (MARK3) [%],%Inh (MARK4) [%]
CS(=O)(=O)CCNCc1nc(-c2ccc3ncnc(Nc4ccc(OCc5ccccc5)c(Cl)c4)c3c2)cs1.Cl [GW582764],12,0,0,36,26,0,6,3,0,20,0,0,10,8,21,0,0,0,0,0
CNCc1ccc2nc(NC(=O)c3ccc(C(C)(C)C)cc3)cn2c1,10,12,0,0,15,98.9,19,21,0,4,22,0,0,0,0,5,0,0,9,4
Cc1ccc(-c2nc(Nc3ccncc3)c3ccccc3n2)s1 [GSK189015],54,1,0,0,36,12,40,0,0,26,0,19,23,15,25,0,7,0,22,13
COc1cccc(NC(=O)Nc2ccc(C)c(-c3ccc(C(=O)Nc4ccncc4)cc3)c2)c1 [GSK1398474],0,23,97.9,0,100,0,13,0,0,20,0,0,24,16,5,0,94.1,18,0,20
CSc1ccc(-c2nc3n(c2-c2ccncc2)CCC3)cc1 [SKF-105561],0,31,8,45,0,16,0,3,0,9,0,0,1,0,10,22,0,16,0,0
Cc1c(Cn2c3ccccc3n3c(=O)cc(N4CCOCC4)nc23)cccc1C(F)(F)F [GSK2306394],33,11,0,0,15,0,14,2,0,18,2,0,11,8,0,0,0,0,0,0
CCc1ccc(-c2ccc3c(c2)-c2n[nH]cc2S(=O)(=O)N3C)cc1,0,3,0,0,0,0,0,0,0,19,0,15,15,12,0,0,0,0,0,0
Cc1ccccc1-c1cc(-c2c[nH]nc2-c2ccccn2)ccn1 [GW680061],23,0,0,4,34,0,10,1,0,14,0,0,0,0,24,0,0,0,0,0
CC(=O)c1c(C)c2cnc(Nc3ccn(C)n3)nc2n(C2CCCC2)c1=O,0,0,10,0,0,0,0,0,0,0,0,24,0,0,0,0,0,0,12,0
Cc1nccc(-c2c(-c3ccc(F)cc3)ncn2CCCN2CCOCC2)n1.Cl [SB-282975],0,30,9,0,25,28,20,17,19,22,0,1,30,37,0,4,0,4,7,45
O=C(Nc1n[nH]c2cc(-c3ccsc3)ccc12)C1CC1 [SB-732932],0,0,4,52,41,45,23,17,5,5,25,0,18,2,0,24,0,24,0,12
